# Bioassay records: PubChem BioAssay, several laboratories
# A selection: hits, their analogues and other compounds. The true share with any hit is near 2.1%.
# LANA-H2B inh – blocks KSHV LANA binding to histone H2A/H2B. Q9QR71. cell-free LANA-H2A/H2B peptide, fluorescence polarization. inhibition, % (concentration not given with the values). actives 0.6% (n = 320,000); in the data active = inhibition mostly above about 10%, no sharp cut-off; inactive = mostly below about 6.7%
# Target sequence (Q9QR71 whole entry, looked up): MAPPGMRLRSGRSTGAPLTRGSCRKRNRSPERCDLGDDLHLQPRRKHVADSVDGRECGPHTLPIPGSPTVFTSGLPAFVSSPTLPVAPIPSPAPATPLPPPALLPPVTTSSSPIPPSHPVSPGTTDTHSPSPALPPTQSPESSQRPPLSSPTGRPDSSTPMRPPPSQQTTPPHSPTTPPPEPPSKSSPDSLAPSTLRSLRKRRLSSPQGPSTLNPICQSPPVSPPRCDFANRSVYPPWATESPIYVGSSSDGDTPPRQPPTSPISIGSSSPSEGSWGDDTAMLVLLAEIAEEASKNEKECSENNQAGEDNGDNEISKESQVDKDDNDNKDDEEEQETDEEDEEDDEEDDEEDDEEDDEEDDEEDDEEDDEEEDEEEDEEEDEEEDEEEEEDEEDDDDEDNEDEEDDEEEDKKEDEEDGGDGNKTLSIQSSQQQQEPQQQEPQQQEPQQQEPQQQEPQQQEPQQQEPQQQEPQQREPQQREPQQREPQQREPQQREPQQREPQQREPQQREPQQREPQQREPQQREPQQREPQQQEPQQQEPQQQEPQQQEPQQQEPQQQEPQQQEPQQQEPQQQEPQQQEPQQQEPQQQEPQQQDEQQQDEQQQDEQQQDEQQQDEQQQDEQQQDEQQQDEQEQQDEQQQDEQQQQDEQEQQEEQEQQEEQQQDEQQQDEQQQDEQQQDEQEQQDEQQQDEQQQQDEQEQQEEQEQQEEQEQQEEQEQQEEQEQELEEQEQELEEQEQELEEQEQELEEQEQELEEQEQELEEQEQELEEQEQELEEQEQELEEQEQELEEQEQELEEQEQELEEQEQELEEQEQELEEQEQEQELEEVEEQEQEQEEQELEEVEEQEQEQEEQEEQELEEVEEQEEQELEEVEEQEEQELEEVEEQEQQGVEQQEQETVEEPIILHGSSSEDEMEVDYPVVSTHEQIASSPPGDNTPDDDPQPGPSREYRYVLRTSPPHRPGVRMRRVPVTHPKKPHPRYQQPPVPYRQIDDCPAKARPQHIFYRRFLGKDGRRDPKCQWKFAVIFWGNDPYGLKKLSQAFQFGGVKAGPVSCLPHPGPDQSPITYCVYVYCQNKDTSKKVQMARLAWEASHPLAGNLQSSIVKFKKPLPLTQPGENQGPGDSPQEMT
# HDAC3 inhib – blocks human histone deacetylase 3 | O15379 | actives 0.15% (n = 320,000) | inhibition, % at 8.3 µM | recombinant HDAC3, fluorogenic peptide/trypsin coupled, fluorescence; in the data active = inhibition above about 26%, passing the limit was not always enough; inconclusive = no clear call, values can overlap the other calls
# IDE cell activ – boosts human insulin-degrading enzyme activity in HEK cells. FAbeta-B cleavage, fluorescence polarization; 0% vehicle, 100% cell-free pure enzyme wells. activation, % at 5.96 µM. actives 0.073% (n = 340,000). P14735;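 active = activation above the mean of all tested compounds plus 3 SD, set per screening campaign, cut at about 17% in these data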
# IDE cell inh – cellular human IDE inhibition. P14735. HEK cells, FAbetaB cleavage, fluorescence polarization. inhibition, % at 5.59 µM. actives 0.41% (n = 320,000). AID 434962;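 active = percent inhibition above the average of all tested compounds plus 3 SD, set per screening campaign, cut at about 16% in these data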;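 also: IDE supplied by intact live HEK cells; FP after avidin binding of uncleaved biotin substrate so inhibition keeps polarization high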
# SUMO Mot1 rescue – blocks SUMOylation pathway, rescuing yeast Mot1-301 growth; S. cerevisiae Mot1-301 growth rescue, ATP luminescence, 38.5C; percent above DMSO median, 100 means doubled; actives 1% (n = 320,000); growth rescue, % at 18.8 µM;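 active = every valid replicate shows activation above 250% relative to neutral control wells; inactive = the rest, any valid replicate at or below 250%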
# IDE cell inh cf – confirmation of human insulin-degrading enzyme inhibitors in cells; shares compounds with IDE cell inh; HEK cells, FAbetaB cleavage, fluorescence polarization; inhibition, % at 5.59 µM; actives 51% (n = 1,200);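 active = mean inhibition across triplicate wells above the cutoff set by the earlier primary insulin-degrading enzyme screen, cut at about 16% in these data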
# HEK293 tox – counter-screen for IDE inhibitors: cytotoxicity in HEK cells; HEK293 cytotoxicity, ATP luminescence; actives 28% (n = 1,200); inhibition, % at 5.59 µM; shares compounds with IDE cell inh; AID 449730; in the data active = inhibition above about 22%
# Hits are given with their value; - = inactive; ? = inconclusive; . = not tested or not shown; ! = repeats disagree.
SMILES,LANA-H2B inh,HDAC3 inhib,IDE cell activ,IDE cell inh,SUMO Mot1 rescue,IDE cell inh cf,HEK293 tox
CC(=O)C1N=NCC1c1ccccc1 (stereo not given),.,.,-,.,.,.,.
C=CCN1C(=O)/C(=C/c2ccc(OCC(=O)O)cc2)S/C1=N/c1nccs1,-,.,-,-,-,.,.
Cc1c(N(C)C(=O)COc2ccc3ccccc3c2)c(=O)n(-c2ccccc2)n1C,-,-,-,-,-,.,.
O=C(CN1C(=O)NC2(CCCCC2)C1=O)NCCc1ccc(Cl)cc1Cl,-,-,-,-,-,.,.
Cc1cn([C@@H](CCCCNC(=O)OC(C)(C)C)C(=O)NCCCCCCCCCCC(=O)N2CCN(C(=O)OC(C)(C)C)CC2)nn1,-,-,-,-,-,.,.
CCOc1ccc(CN(C)C(=O)CNC(=O)c2ccc3ccccc3c2)cc1OC,-,-,-,17,-,-,-
COc1ccc2c(=O)c(Oc3ccc(C(=O)O)cc3)c(C(F)(F)F)oc2c1,-,-,-,18,-,-,-
O=C(c1ccncc1)N1CCN(C2CCCCC2)CC1,-,-,-,-,-,.,.
CCCN1C(=O)/C(=C/c2c(NCCCOC(C)C)nc3c(C)cccn3c2=O)SC1=S,-,-,-,-,-,.,.
Nc1c(SCCC(=O)O)ccc2c1C(=O)c1ccccc1C2=O,-,-,-,17,-,-,-
CCn1cc(C(=O)NCCCOC(C)C)c(=O)c2cc(S(=O)(=O)N3CCC(C)CC3)ccc21,-,-,-,-,-,.,.
O=c1/c(=C\c2ccc(O)cc2)sc2n1C(c1ccccc1)C(c1ccccc1)=NN=2 (stereo not given),-,-,-,19,-,141,-
CC(CC(=O)O)CC(=O)N1CCN(S(=O)(=O)c2cccs2)CC1 (stereo not given),-,-,-,20.2,-,-,-
CCOC(=O)CCc1c(C)c2ccc3c(c2oc1=O)CN(CCCO)CO3,-,-,-,-,-,.,.
Cc1ccc(N2C(=O)N(CC(=O)Nc3ccc(C)cc3[N+](=O)[O-])C(=O)C2C)cc1 (stereo not given),-,-,-,-,-,.,.
Cc1ccccc1C(=O)NNC(=O)C1CCCN(c2ncccn2)C1 (stereo not given),-,-,-,-,-,.,.
O=C(N/N=C/c1c(O)n(-c2ccc(Cl)cn2)c(=O)c2ccccc12)c1ccncc1,-,-,-,22,-,38,-
COc1ccc(C(=O)NCC(=O)NCC(=O)OCc2ccc(Br)cc2)cc1,-,-,-,-,-,.,.
Cc1cccc(N(C)C(=O)CN(C)S(=O)(=O)c2ccc3c(c2)c(=O)n(C)c(=O)n3C)c1,-,-,-,-,-,.,.
CC1=CC(C)(C)Nc2ccc(OC(=O)C(C)N3C(=O)c4ccccc4C3=O)cc21 (stereo not given),-,-,-,25.7,-,24.2,76.2
COc1ccc(C2=NN(C(=O)c3ccccc3)C(c3ccc(OC)c(OC)c3)C2)c(OC(C)=O)c1 (stereo not given),-,-,-,-,-,.,.
CC(=O)N1CCN(S(=O)(=O)c2cccc(C(=O)Nc3ccc(F)c(F)c3)c2)CC1,-,-,-,-,-,.,.
COc1ccc(C(=O)O/N=C(\N)c2cccc(C)c2)cc1OC,-,-,-,-,-,.,.
O=C(CSc1cccc[n+]1[O-])NC1CCCCC1,-,-,-,-,-,.,.
CCOC(=O)CC1C(=O)NCCN1c1nc2ccc(C)cn2c(=O)c1/C=C1\SC(=S)N(CC(C)C)C1=O (stereo not given),-,.,-,56,-,58,-
SMILES,LANA-H2B inh,HDAC3 inhib,IDE cell activ,IDE cell inh,SUMO Mot1 rescue,IDE cell inh cf,HEK293 tox
N#Cc1cc(C(=O)c2ccccc2O)cn(-c2nccs2)c1=O,-,-,-,38.5,-,61.4,-
CC(NC(=O)Nc1ccc(F)cc1F)c1ccc2c(c1)OCO2 (stereo not given),-,-,-,-,-,.,.
CCN1CCN(Cc2c(O)ccc3c2O/C(=C\C=C\c2ccccc2OC)C3=O)CC1,-,-,-,32,-,55,-
O=C1C(=O)N(C2CCS(=O)(=O)C2)C(c2cccc(O)c2)/C1=C(/O)c1ccc(Cl)cc1 (stereo not given),-,-,-,-,-,.,.
CC1Cc2cc(S(=O)(=O)N3CCC(C(=O)N4CCN(c5ccccc5F)CC4)CC3)ccc2N1C(=O)C1CC1 (stereo not given),-,-,-,-,-,.,.
COc1ccc(S(=O)(=O)N(C)c2ccc(C(=O)N3CCN(c4ccccc4)CC3)cc2)cc1OC,-,-,-,-,-,.,.
O=C(NCC(=O)N(Cc1ccccc1)C(C(=O)NC1CCCC1)c1cccnc1)c1ccco1 (stereo not given),-,-,-,-,-,.,.
O=C(Nc1ccccc1Cl)N1CCCN(c2nc(-c3ccccc3)ns2)CC1,-,-,-,20.7,-,-,31.4
Cc1cc(N2CCN(C)CC2)nc2ccc(NC(=S)N3CCN(c4cccc(Cl)c4)CC3)cc12,-,.,-,-,-,.,.
O=C(COc1ccc2ccccc2c1)Nc1nccs1,-,-,-,-,-,.,.
CC(=O)c1ccc(N2CCN(c3ccnc4cc(Cl)ccc34)CC2)cc1,-,-,-,25,-,18,39
O=C(Nn1c(O)c(C=C2N=c3ccccc3=N2)sc1=S)c1ccccc1,-,-,-,20,-,-,-
N#CC1=C(N)Oc2cc(O)ccc2C1c1ccncc1 (stereo not given),-,-,-,131,-,-,-
COc1ccc2[nH]c3c(=O)n(/N=C/c4ccc(OC)c(CN5CCCC5)c4)c(C)nc3c2c1,-,.,-,17,-,-,-
Cc1cc(C)n(-c2ccc(C(=O)OCC(=O)Nc3cc(S(C)(=O)=O)ccc3Cl)cc2)n1,-,-,-,-,-,.,.
CCOC(=O)CN1C(=O)C(=O)N(Cc2c(F)cccc2Cl)C1=O,-,-,-,-,-,.,.
O=C(NCCc1ccccc1)c1ccc(S(=O)(=O)N2CCCC2)cc1,-,-,-,-,-,.,.
CCOC(=O)N1CCN(CC(O)COc2ccc(-c3ccccc3)cc2)CC1 (stereo not given),-,-,-,16.6,-,-,-
CCCc1ccc2oc(C(=O)N3CCN(CC(=O)NC(C)C)CC3)c(C)c2c1,-,-,-,-,-,.,.
O=C(C1CCC1)N1CCN(c2ccnc3cc(Cl)ccc23)CC1,-,-,-,21,-,18,-
Oc1[nH]c(=S)sc1C=C1N=c2ccccc2=N1,-,-,.,-,-,.,.
COc1cccc(CN(CC(=O)NCC2CCCO2)C(=O)CCC(=O)Nc2cc(C)on2)c1 (stereo not given),-,-,-,-,.,.,.
Cc1oc(C)c2c(=O)ccc3c(c12)OC(N)=C(C#N)C3c1ccccc1Cl (stereo not given),-,-,-,30.5,-,25.9,-
COc1ccccc1NC(=O)N1CCN(c2ccc3nnc(-c4ccc(F)cc4)n3n2)CC1,-,-,-,17,-,-,-
CC(=O)Nc1ccc(Oc2ccccc2)cc1,-,.,-,-,-,.,.
CC(c1nccs1)N(C)C(=O)CCc1nnc(-c2ccc(-c3ccccc3)cc2)o1 (stereo not given),-,-,-,25,-,-,-
CCCSCCCNC(=O)c1ccccc1NC(=O)C1=CSCCO1,-,-,-,-,-,.,.
O=C(c1ccco1)N1CCN(c2ccnc3cc(Cl)ccc23)CC1,-,-,-,26,.,18,-
N#Cc1cc(C(=O)c2cc(F)ccc2O)cn(-c2nccs2)c1=O,-,-,-,33.1,-,66.6,-
COc1ccc(C(=O)N/C(=C/c2cccs2)C(=O)NN)cc1OC,-,-,-,22,-,-,-
